The source of these data is PubChem BioAssay (EPA / NIEHS).

Structures are written as SMILES. “And” between values parts separate entries of the source, which are not always exact repeats. Equal entries are not always repeated. Inconclusive results are not listed. Where a structure was tested more than once in an assay, its records may differ in their call. The source made the active and inactive calls. The calls were made as follows: active = hit-call score of the fitted dose curve at least 0.9, where 1 is the maximum; inconclusive = response in the unintended direction; inactive = score below 0.9.

For experiment [1], the system named is turtle Estrogen Receptor (ERa), gene 101933533. Briefly: ATG_trERa_XSP2: Attagene TRANS-FACTORIAL Multi-Species (XSP2) HepG2 Assay for turtle Estrogen Receptor (ERa) (AID 2283812).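 Also: human HepG2 liver cells transiently expressing turtle ERa-Gal4 chimeric receptor; actives raise reporter signal above DMSO so AC50 reflects agonist activity.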 An outline of the steps:
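HepG2 cells transiently transfected with GAL4-UAS reporter units expressing turtle ERa-Gal4 chimera. Reporter mRNA measured after 24 h dosing by RT-PCR, fluorescent labelling and capillary electrophoresis; gain of signal fitted versus DMSO.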

The target of experiment [2] is Estrogen receptor beta (Homo sapiens) (UniProt Q92731). Briefly: ATG_hERb_XSP2: Attagene TRANS-FACTORIAL Multi-Species (XSP2) HepG2 Assay for human Estrogen Receptor (ERb) (AID 2283813).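 Also: actives raise reporter mRNA above DMSO so AC50 reflects agonist induction.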 An outline of the steps:
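HepG2 cells transiently transfected with GAL4-UAS reporter units and chimeric human ERb-Gal4, 24 h exposure. Reporter mRNA quantified by RT-PCR with FAM labelling, HpaI digestion and capillary electrophoresis; gain of signal versus DMSO.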

The subject of experiment [3] is turtle Androgen Receptor (AR), gene 101947425. The experiment in a line: ATG_trAR_XSP2: Attagene TRANS-FACTORIAL Multi-Species (XSP2) HepG2 Assay for turtle Androgen Receptor (AR) (AID 2283815). An outline of the steps: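 HepG2 cells transiently transfected with GAL4-UAS reporter units for chimeric NR-Gal4 receptors; 24 h dosing in presence of 3 nM 6-alpha-fluorotestosterone and 1.5 nM norgestrel. Reporter mRNA by RT-PCR and capillary electrophoresis, gain of signal versus DMSO.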

Experiment [4] concerns the target chicken Estrogen Receptor (ERa), ESR1 (gene 396099) (UniProt P06212). The experiment in a line: ATG_chERa_XSP2: Attagene TRANS-FACTORIAL Multi-Species (XSP2) HepG2 Assay for chicken Estrogen Receptor (ERa) (AID 2283817).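 Also: actives raise reporter signal above DMSO so AC50 reflects ER activation.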 Summed up:
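Transiently transfected HepG2 cells expressing chimeric chicken ERa-GAL4 reporter units, dosed 24 h with 3 nM 6-alpha-fluorotestosterone and 1.5 nM norgestrel present. Reporter mRNA measured by RT-PCR and capillary electrophoresis; gain-of-signal fitted relative to DMSO.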

The subject of experiment [5] is frog Estrogen Receptor (ER), gene 398734. The experiment in a line: ATG_frER1_XSP2: Attagene TRANS-FACTORIAL Multi-Species (XSP2) HepG2 Assay for frog Estrogen Receptor (ER) (AID 2283821).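 Also: hits raise reporter mRNA above DMSO baseline so potency means agonist or activator.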 An outline of the steps: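 HepG2 cells transiently transfected with GAL4-UAS reporter units expressing a chimeric frog ER-Gal4 protein; 24 h exposure. Reporter mRNA quantified by RT-PCR, fluorescent labelling and capillary electrophoresis; gain of signal fitted against DMSO baseline.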

Experiment [6] in a line: ATG_M_19_XSP2: Attagene TRANS-FACTORIAL Multi-Species (XSP2) HepG2 Assay for M32 Transcription Factor (Internal Marker) (AID 2283822). An outline of the steps: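 Internal background marker in a multi-species nuclear receptor TRANS panel: transfected HepG2 cells exposed 24 h, with 3 nM 6-alpha-fluorotestosterone and 1.5 nM norgestrel present. Readout is RT-PCR of reporter transcripts resolved by capillary electrophoresis, gain-of-signal versus DMSO.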

Experiment [7] concerns zebrafish Estrogen Receptor (ER2b), gene 317733. The experiment in a line: ATG_zfER2b_XSP2: Attagene TRANS-FACTORIAL Multi-Species (XSP2) HepG2 Assay for zebrafish Estrogen Receptor (ER2b) (AID 2283823).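 Also: fitted upward as reporter gain over DMSO so potency reflects activation.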 Summed up:
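Read-out: fluorescent reporter mRNA, measured by RT-PCR then capillary electrophoresis after HpaI digestion. HepG2 cells carried transiently transfected multi-reporter TRANS constructs (NR-Gal4 chimeras); 24 h chemical exposure; activity scored upward versus DMSO control.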

In experiment [8] the target is Estrogen receptor (Homo sapiens) (UniProt P03372). The experiment in a line: ATG_hERa_XSP2: Attagene TRANS-FACTORIAL Multi-Species (XSP2) HepG2 Assay for human Estrogen Receptor (ERa) (AID 2283827). An outline of the steps: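 HepG2 cells transiently transfected with multiplexed GAL4-UAS reporters driven by chimeric receptor-Gal4 proteins, dosed 24 h with 3 nM 6-alpha-fluorotestosterone and 1.5 nM norgestrel present. Reporter mRNA by RT-PCR and capillary electrophoresis; gain-of-signal fit versus DMSO.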

For experiment [9], the target named is Peroxisome proliferator-activated receptor gamma (Homo sapiens) (UniProt P37231). Briefly: ATG_hPPARg_XSP2: Attagene TRANS-FACTORIAL Multi-Species (XSP2) HepG2 Assay for human Peroxisome Proliferator-activated Receptor gamma (PPARg) (AID 2283829).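 Also: actives raise reporter mRNA above DMSO so AC50 reflects PPARg activation.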 An outline of the steps: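 HepG2 cells transiently transfected with multiplexed GAL4-UAS reporter units for chimeric NR-Gal4 receptors, dosed 24 h. Reporter mRNA quantified by RT-PCR, 6-FAM labeling, HpaI digestion and capillary electrophoresis; gain-of-signal fitted against DMSO baseline.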

Experiment [10] has as its target mouse Peroxisome Proliferator-activated Receptor gamma (PPARg), Pparg (gene 19016) (UniProt P37238). Briefly: ATG_mPPARg_XSP2: Attagene TRANS-FACTORIAL Multi-Species (XSP2) HepG2 Assay for mouse Peroxisome Proliferator-activated Receptor gamma (PPARg) (AID 2283830).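 Also: hits are gains in reporter mRNA above DMSO so AC50 marks activation.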 An outline of the steps:
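HepG2 cells transiently transfected with GAL4-UAS reporter units for chimeric NR-Gal4 proteins including mouse PPARg, exposed 24 h; medium contained 3 nM 6-alpha-fluorotestosterone and 1.5 nM norgestrel. Reporter mRNA quantified by RT-PCR, HpaI digestion and capillary electrophoresis, vs DMSO.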

A short description of experiment [11]: ATG_M_06_XSP2: Attagene TRANS-FACTORIAL Multi-Species (XSP2) HepG2 Assay for M06 Transcription Factor (Internal Marker) (AID 2283811).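 Also: hits are increases in signal above the DMSO baseline.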 Summed up:
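HepG2 cells transiently transfected with GAL4-UAS multiple reporter units, medium containing 3 nM 6-alpha-fluorotestosterone and 1.5 nM norgestrel; reporter mRNA measured 24 hours post-dosing by RT-PCR and capillary electrophoresis. Internal background marker, gain of signal vs DMSO.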

Experiment [12] concerns the target GAL4 Transcription Factor (Internal Marker), GAL4 (gene 855828) (UniProt P04386). The experiment in a line: ATG_GAL4_XSP2: Attagene TRANS-FACTORIAL Multi-Species (XSP2) HepG2 Assay for GAL4 Transcription Factor (Internal Marker) (AID 2283814).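 Also: GAL4 reporter mRNA background control in MRTU transfected cells not a receptor target.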 An outline of the steps: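 HepG2 cells transiently transfected with GAL4-UAS reporter units, stimulated with 3 nM 6-alpha-fluorotestosterone plus 1.5 nM norgestrel, dosed 24 h. Reporter mRNA by RT-PCR/capillary electrophoresis; gain-of-signal fit versus DMSO, background control.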

Experiment [13] addresses zebrafish Estrogen Receptor (ER1), esr1 (gene 259252) (UniProt P57717). The experiment in a line: ATG_zfER1_XSP2: Attagene TRANS-FACTORIAL Multi-Species (XSP2) HepG2 Assay for zebrafish Estrogen Receptor (ER1) (AID 2283816). Summed up:
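HepG2 cells transiently transfected with a GAL4-UAS reporter and a chimeric zebrafish ER1-Gal4 construct, dosed 24 h. Reporter mRNA quantified by RT-PCR, labelling, HpaI digestion and capillary electrophoresis, relative to DMSO.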

Experiment [14] relates to zebrafish Estrogen Receptor (ER2a), gene 317734. Briefly: ATG_zfER2a_XSP2: Attagene TRANS-FACTORIAL Multi-Species (XSP2) HepG2 Assay for zebrafish Estrogen Receptor (ER2a) (AID 2283818).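 Also: hits raise reporter mRNA so AC50 reflects activation of zebrafish ER2a.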 An outline of the steps:
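HepG2 cells transiently transfected with GAL4-UAS reporter units and chimeric zebrafish ER2a-Gal4, exposed 24 h; medium contains 3 nM 6-alpha-fluorotestosterone and 1.5 nM norgestrel. Reporter mRNA quantified by RT-PCR, HpaI digestion, capillary electrophoresis; gain versus DMSO.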

Experiment [15] relates to frog Estrogen Receptor (ER2), gene 100174814. Briefly: ATG_frER2_XSP2: Attagene TRANS-FACTORIAL Multi-Species (XSP2) HepG2 Assay for frog Estrogen Receptor (ER2) (AID 2283828). An outline of the steps:
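HepG2 cells transiently transfected with multiplexed GAL4-UAS reporter units expressing chimeric frog ER2–Gal4 protein; reporter mRNA measured 24 h after chemical dosing by RT-PCR, fluorescent labeling and capillary electrophoresis. Gain-of-signal fitted relative to DMSO baseline.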

The target of experiment [16] is zebrafish Thyroid Hormone Receptor alpha (TRa), thraa (gene 30670) (UniProt Q98867). The experiment in a line: ATG_zfTRa_XSP2: Attagene TRANS-FACTORIAL Multi-Species (XSP1) HepG2 Assay for zebrafish Thyroid Hormone Receptor alpha (TRa) (AID 2283832).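 Also: actives raise zebrafish TRa-Gal4 reporter transcript above DMSO baseline.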 Summed up:
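HepG2 transiently transfected with GAL4-UAS reporter units and chimeric zebrafish TRa-Gal4; reporter mRNA quantified after 24 h dosing by RT-PCR, HpaI digestion and capillary electrophoresis fluorescence. Gain of signal vs DMSO; XSP2 medium contains 3 nM 6-alpha-fluorotestosterone, 1.5 nM norgestrel.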

The test system of experiment [17] is chicken Androgen Receptor (AR), gene 422165. The experiment in a line: ATG_chAR_XSP2: Attagene TRANS-FACTORIAL Multi-Species (XSP2) HepG2 Assay for chicken Androgen Receptor (AR) (AID 2283819).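 Also: hits raise reporter mRNA above DMSO so potency is for activation.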 Summed up: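 HepG2 cells transiently transfected with chicken AR–GAL4 chimeric reporter constructs, stimulated with 3 nM 6-alpha-fluorotestosterone plus 1.5 nM norgestrel, dosed 24 h. Reporter mRNA quantified by RT-PCR and capillary electrophoresis; gain of signal fitted versus DMSO.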

Experiment [18] is described as follows: ATG_M_32_XSP2: Attagene TRANS-FACTORIAL Multi-Species (XSP2) HepG2 Assay for M19 Transcription Factor (Internal Marker) (AID 2283826). Summed up:
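HepG2 cells transiently transfected with GAL4-UAS reporter transcription units, dosed with compound for 24 h in presence of 3 nM 6-alpha-fluorotestosterone and 1.5 nM norgestrel; reporter mRNA quantified by RT-PCR, FAM labelling, HpaI digestion and capillary electrophoresis.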

Chain of zebrafish Estrogen Receptor (ER1), esr1 (gene 259252) (P57717 whole entry, looked up, the tested form may be a part): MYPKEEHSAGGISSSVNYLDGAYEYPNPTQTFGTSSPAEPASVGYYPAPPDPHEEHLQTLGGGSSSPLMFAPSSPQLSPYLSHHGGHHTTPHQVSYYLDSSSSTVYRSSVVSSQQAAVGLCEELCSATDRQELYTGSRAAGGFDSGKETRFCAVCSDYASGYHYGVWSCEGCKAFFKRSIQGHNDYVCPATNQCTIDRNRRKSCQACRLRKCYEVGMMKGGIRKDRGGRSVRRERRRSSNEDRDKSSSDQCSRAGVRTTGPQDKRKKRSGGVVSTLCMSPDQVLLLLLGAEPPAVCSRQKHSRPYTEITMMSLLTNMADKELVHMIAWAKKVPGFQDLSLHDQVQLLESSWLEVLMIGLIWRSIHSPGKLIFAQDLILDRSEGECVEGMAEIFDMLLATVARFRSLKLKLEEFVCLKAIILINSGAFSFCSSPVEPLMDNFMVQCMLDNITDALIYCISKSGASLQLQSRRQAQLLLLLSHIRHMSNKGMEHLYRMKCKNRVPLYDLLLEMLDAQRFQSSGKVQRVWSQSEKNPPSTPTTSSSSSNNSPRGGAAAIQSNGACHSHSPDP
Chain of Peroxisome proliferator-activated receptor gamma (Homo sapiens) (P37231 whole entry, looked up, the tested form may be a part): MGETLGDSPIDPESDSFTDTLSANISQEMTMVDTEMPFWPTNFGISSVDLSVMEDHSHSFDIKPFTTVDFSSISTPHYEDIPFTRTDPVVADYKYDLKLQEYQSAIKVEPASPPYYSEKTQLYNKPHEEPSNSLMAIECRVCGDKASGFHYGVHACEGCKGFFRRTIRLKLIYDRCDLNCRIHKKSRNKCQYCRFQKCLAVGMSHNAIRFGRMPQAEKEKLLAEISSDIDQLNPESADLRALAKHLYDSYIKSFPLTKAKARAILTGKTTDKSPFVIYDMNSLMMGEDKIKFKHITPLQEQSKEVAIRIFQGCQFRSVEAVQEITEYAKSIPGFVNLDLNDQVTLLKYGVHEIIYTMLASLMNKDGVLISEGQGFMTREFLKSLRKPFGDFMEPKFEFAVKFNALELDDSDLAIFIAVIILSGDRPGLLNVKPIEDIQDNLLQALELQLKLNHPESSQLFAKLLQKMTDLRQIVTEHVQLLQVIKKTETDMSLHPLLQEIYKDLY
Chain of chicken Estrogen Receptor (ERa), ESR1 (gene 396099) (P06212 whole entry, looked up, the tested form may be a part): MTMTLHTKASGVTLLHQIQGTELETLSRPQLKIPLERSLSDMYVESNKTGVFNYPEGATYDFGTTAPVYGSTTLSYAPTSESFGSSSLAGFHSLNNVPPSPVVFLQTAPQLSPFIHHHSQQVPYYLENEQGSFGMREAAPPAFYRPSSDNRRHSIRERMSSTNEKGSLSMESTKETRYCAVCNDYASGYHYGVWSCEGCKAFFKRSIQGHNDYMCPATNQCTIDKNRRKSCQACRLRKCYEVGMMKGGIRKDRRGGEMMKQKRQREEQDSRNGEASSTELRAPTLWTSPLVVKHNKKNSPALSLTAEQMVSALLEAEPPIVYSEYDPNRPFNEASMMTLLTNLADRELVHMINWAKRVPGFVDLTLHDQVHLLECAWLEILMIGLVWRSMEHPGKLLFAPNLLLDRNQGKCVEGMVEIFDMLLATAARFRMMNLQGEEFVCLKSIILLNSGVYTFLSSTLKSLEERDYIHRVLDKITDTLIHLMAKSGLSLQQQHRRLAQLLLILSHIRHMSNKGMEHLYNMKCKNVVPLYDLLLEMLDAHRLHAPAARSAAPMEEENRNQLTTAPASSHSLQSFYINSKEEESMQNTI
Chain of Estrogen receptor beta (Homo sapiens) (Q92731 whole entry, looked up, the tested form may be a part): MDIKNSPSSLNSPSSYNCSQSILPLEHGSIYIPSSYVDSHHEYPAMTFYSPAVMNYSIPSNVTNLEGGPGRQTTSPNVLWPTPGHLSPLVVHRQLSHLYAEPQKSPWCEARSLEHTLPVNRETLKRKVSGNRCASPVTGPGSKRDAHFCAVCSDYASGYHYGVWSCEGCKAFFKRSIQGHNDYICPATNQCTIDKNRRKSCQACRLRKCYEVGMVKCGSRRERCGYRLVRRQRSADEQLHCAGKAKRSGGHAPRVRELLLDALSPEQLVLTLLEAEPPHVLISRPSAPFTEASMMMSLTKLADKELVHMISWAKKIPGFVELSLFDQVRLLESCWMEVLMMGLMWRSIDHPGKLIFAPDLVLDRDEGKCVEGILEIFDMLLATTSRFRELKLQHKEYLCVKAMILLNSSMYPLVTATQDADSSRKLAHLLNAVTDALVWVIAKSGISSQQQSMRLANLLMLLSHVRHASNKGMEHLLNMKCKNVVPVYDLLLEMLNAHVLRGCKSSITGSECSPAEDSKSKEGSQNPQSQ
Chain of mouse Peroxisome Proliferator-activated Receptor gamma (PPARg), Pparg (gene 19016) (P37238 whole entry, looked up, the tested form may be a part): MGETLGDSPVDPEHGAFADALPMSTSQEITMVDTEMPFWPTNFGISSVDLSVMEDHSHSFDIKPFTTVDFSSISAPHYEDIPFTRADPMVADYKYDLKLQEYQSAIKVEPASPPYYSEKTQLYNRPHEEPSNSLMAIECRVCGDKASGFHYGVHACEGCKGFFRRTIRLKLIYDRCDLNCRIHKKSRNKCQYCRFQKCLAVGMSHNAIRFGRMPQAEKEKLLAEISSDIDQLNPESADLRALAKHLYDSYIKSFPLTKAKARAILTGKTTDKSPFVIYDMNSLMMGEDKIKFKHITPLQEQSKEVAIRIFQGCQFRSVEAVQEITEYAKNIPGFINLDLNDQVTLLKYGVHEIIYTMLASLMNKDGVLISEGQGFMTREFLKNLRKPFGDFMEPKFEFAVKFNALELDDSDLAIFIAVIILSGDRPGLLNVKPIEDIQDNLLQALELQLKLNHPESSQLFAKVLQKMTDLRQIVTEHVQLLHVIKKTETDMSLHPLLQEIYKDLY
Chain of zebrafish Thyroid Hormone Receptor alpha (TRa), thraa (gene 30670) (Q98867 whole entry, looked up, the tested form may be a part): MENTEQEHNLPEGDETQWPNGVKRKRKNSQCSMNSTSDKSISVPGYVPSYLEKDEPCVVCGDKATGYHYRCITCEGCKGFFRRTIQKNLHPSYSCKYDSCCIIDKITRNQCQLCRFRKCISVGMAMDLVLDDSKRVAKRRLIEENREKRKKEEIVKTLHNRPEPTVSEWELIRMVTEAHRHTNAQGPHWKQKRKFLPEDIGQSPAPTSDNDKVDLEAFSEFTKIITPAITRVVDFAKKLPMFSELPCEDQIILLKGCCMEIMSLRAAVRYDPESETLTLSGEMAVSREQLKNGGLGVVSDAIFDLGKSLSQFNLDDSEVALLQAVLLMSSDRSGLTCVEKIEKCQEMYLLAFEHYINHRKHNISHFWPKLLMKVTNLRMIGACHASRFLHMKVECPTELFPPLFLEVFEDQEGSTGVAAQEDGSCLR
Chain of Estrogen receptor (Homo sapiens) (P03372 whole entry, looked up, the tested form may be a part): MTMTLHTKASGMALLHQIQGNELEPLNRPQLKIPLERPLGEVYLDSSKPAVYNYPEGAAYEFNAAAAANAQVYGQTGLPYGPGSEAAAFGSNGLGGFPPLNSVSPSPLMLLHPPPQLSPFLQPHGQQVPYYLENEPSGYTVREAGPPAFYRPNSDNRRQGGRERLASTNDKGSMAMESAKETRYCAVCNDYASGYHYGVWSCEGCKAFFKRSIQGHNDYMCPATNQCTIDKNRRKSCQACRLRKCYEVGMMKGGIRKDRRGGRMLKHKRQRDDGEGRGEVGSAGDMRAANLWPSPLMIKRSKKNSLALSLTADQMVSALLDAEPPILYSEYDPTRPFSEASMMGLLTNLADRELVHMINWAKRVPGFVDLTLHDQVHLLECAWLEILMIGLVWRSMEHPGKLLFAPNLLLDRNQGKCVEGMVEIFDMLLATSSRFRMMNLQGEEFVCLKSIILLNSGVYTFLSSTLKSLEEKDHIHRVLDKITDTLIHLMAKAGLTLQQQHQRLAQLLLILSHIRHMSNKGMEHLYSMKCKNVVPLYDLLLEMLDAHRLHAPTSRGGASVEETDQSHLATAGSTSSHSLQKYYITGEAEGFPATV
Chain of GAL4 Transcription Factor (Internal Marker), GAL4 (gene 855828) (P04386 whole entry, looked up, the tested form may be a part): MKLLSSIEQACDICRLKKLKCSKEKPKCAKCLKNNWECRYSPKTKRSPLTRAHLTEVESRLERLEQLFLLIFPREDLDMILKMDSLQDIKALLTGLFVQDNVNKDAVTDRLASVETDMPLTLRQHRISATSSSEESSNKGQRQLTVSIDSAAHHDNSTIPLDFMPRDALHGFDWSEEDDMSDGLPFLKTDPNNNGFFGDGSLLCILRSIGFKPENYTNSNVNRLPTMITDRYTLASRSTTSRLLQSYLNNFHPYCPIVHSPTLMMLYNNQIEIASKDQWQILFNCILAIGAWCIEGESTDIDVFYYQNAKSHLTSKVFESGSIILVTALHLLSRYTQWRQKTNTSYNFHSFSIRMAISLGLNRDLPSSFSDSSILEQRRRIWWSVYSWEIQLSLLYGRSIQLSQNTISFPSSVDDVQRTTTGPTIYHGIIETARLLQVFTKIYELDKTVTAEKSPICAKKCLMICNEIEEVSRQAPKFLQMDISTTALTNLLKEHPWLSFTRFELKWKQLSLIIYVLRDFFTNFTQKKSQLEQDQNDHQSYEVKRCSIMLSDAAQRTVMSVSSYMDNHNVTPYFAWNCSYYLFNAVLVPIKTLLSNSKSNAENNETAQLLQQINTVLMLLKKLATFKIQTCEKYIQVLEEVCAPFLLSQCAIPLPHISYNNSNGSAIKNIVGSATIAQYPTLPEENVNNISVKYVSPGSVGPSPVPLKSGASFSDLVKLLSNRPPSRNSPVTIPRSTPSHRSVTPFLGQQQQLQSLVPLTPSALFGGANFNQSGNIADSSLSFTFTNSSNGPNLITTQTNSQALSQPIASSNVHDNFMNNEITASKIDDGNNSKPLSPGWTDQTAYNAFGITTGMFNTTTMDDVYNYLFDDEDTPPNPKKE

A word on the AC50: it is the concentration at which the activity in the assay is half-maximal. Take `CCCCCOC(=O)c1ccccc1C(=O)OCCCCC`: the compound was called inactive in [1], in [2], in experiment [3], in experiment [4], in experiment [5] and in experiment [6]. Besides, the AC50 was 100 µM (active) in [7], 72.1 µM (active) in experiment [8], 19.8 µM (active) in [9] and 62.9 µM (active) in experiment [10].

Consider `c1ccc2c(c1)-c1cccc3cccc-2c13`, for which the result in experiment [11], in [1], in experiment [2], in experiment [12], in [13] and in experiment [4] was inactive. Also, the outcome in experiment [14], in [5], in experiment [7], in [9], in [10] and in experiment [16] was inactive. Further, the AC50 in [4] was 27.7 µM (active); in experiment [7] it was 57.8 µM (active); in [15], 33.4 µM (active) and 25.2 µM (active); in experiment [9] it was 21.6 µM (active).

As to `Oc1ccc2ccc3cccc4ccc1c2c34`, the outcome in [11], in experiment [13], in experiment [17], in experiment [5], in experiment [18] and in experiment [16] was inactive. The AC50 was 8.33 µM (active) and 5.18 µM (active) in experiment [1]; 1.64 µM (active) and 1.79 µM (active) in [2]; 5.13 µM (active) in experiment [13]; 9.01 µM (active) and 2.69 µM (active) in experiment [4]; 10.6 µM (active) and 7.22 µM (active) in experiment [7]; 8.67 µM (active) and 1.64 µM (active) in [15]. For the same compound, in [10], the AC50 was 23.4 µM (active) and 3.75 µM (active).

Regarding `CCCCC(CC)COC(=O)c1ccc(C(=O)OCC(CC)CCCC)c(C(=O)OCC(CC)CCCC)c1` (configuration not stated), the AC50 in [1] is 100 µM (active) and 11.9 µM (active); in experiment [13] it was 57.8 µM (active); in [5] it was 6.16 µM (active) and 26.5 µM (active); in experiment [7], 100 µM (active) and 34.2 µM (active); in experiment [15], 36.8 µM (active). Besides, the compound was classed as inactive in experiment [12], in experiment [13], in [4], in [14], in [6] and in experiment [18]. For the same compound, the result in [15], in experiment [9], in [10] and in [16] was inactive.

As for `CCC[CH2][Sn]([Cl])([CH2]CCC)[CH2]CCC`, the call in [11], in experiment [13], in experiment [8], in experiment [15] and in experiment [16] was inactive.

On to `O=[N+]([O-])c1ccc(Oc2ccc(Cl)cc2Cl)cc1`, for which the outcome in experiment [11], in experiment [1], in experiment [2], in [13], in experiment [4] and in [14] was inactive. Besides, the call in [5], in [15] and in experiment [16] was inactive. For the same compound, the AC50 in experiment [7] was 67.8 µM (active) and 7.06 µM (active); in [15], 27 µM (active); in experiment [9], 16 µM (active) and 10.8 µM (active); in experiment [10] it was 16.9 µM (active) and 27.2 µM (active).
